The panel holds about 83,000 compounds, 20% with a hit somewhere; the sample as a whole holds those more often.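 How to read the values: 0–100, growth inhibition (40 = 60% inhibited); 0, no net growth; -100 to 0, cell death (-40 = 40% of starting cells died; -100 = all dead).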 Unmarked numbers belong to inactive results. The source made the active and inactive calls. Rule for the calls: active = growth percent below 10; inactive = the rest.

Our source for the growth values is PubChem BioAssay (NCI).

Some test systems named below: T-47D breast; BT-549 breast; SW-620 colon; MCF7 breast; HCT-116 colon; HCC-2998 colon; KM12 colon; MDA-MB-435 melanoma.
What all share (assay): NCI-60 one-dose screen, 48 h (100 = growth as untreated, 0 = no growth, -100 = all killed)
Conditions in all cases: 10 µM unless noted

`COc1cc(Nc2cc(C)nc(N3CCN(c4ccnc5cc(Cl)ccc45)CC3)n2)cc(OC)c1`: the growth in the experiment with T-47D breast is 8.17% (active); with BT-549 breast it was 41.8%; with SW-620 colon, 15.9%; in the experiment on MCF7 breast it was 5.32% (active); in the experiment with HCT-116 colon, 2.14% (active); with HCC-2998 colon it was 7.77% (active). Moreover, the growth in the experiment with KM12 colon was 3.72% (active).
For `COc1cccc2c1C(=O)c1c(O)c3c(c(O)c1C2=O)C[C@](O)(C(=O)CO)C[C@H]3O[C@@H]1C[C@@H](NC(=O)CCCCCN(C)C2(c3ccc(F)cc3)CC3CCC2C3)[C@H](O)[C@@H](C)O1` (stereo partly specified), the growth in the experiment with T-47D breast was 86.3%; in the experiment with BT-549 breast, 52%; in the experiment with MDA-MB-435 melanoma, -17.9% (active); in the experiment on SW-620 colon, -74.9% (active); with MCF7 breast, -46.2% (active); in the experiment with HCT-116 colon, -91.8% (active). Besides, the growth with KM12 colon was -68.5% (active).
In the case of `COc1ccc(O)c(N=Nc2nccs2)c1`, the growth is 37% with T-47D breast; 95.6% in the experiment with BT-549 breast; 62.3% with SW-620 colon; 64.3% in the experiment on MCF7 breast; 65.5% in the experiment with HCT-116 colon; 89.4% in the experiment on HCC-2998 colon. In addition, the growth in the experiment with KM12 colon was 73.3%.
In the case of `CCCOc1ccc2nc(NC(=O)OC)[nH]c2c1`, the growth with T-47D breast is 89.8%; with BT-549 breast, 33.4%; with MDA-MB-435 melanoma, -49.3% (active); with SW-620 colon it was 22.8%; in the experiment with HCT-116 colon, 9.34% (active); in the experiment on HCC-2998 colon it was -14% (active). Further, the growth with KM12 colon is 5.74% (active).
Regarding `Cc1ccc2c(c1)C(=O)/C(=C/c1cccc(OCC(=O)c3ccc(Cl)cc3)c1)CS2`, the growth is 84.9% in the experiment with T-47D breast; 101% in the experiment on BT-549 breast; 65.3% in the experiment on MDA-MB-435 melanoma; 25.1% in the experiment on SW-620 colon; 47.4% with MCF7 breast; 52.9% in the experiment with HCT-116 colon. For the same compound, the growth with KM12 colon is 60.3%.
Consider `C#CC(F)(F)[C@]1(O)CC[C@H]2[C@@H]3CCC4=CC(=O)CCC4=C3[C@@H](c3ccc(C4CC4)cc3)C[C@@]21C`, for which the growth was 17.5% with T-47D breast; 73.1% with BT-549 breast; 18.5% with SW-620 colon; 36.9% in the experiment with MCF7 breast; 75.8% in the experiment with HCT-116 colon; 92% in the experiment on HCC-2998 colon. The growth with KM12 colon is 6.36% (active).
On to `COc1ccc(/C=C2\Oc3cc(OCCCCN4CCCC4)ccc3C2=O)cc1`, for which the growth is 87.8% with T-47D breast; 82.3% in the experiment with BT-549 breast; 13.4% in the experiment with SW-620 colon; 39.6% in the experiment on MCF7 breast; 5.32% (active) in the experiment on HCT-116 colon; 91% in the experiment on HCC-2998 colon. For the same compound, the growth with KM12 colon was 70.5%.
As for `CC(C)c1c(C(=O)c2ccccc2)c(-c2ccccc2)c(-c2ccc(F)cc2)n1CC[C@@H](O)C[C@@H](O)CC(=O)O`, the growth is 91.4% with T-47D breast; 70.2% with BT-549 breast; 68.9% in the experiment with MDA-MB-435 melanoma; 76.2% in the experiment with SW-620 colon; 47.4% in the experiment with HCT-116 colon; 85.6% in the experiment with HCC-2998 colon.
On to `Nc1ccc(S(=O)(=O)O)c2ccc(N=Nc3ccc(N=Nc4ccc(S(=O)(=O)O)cc4)c4ccccc34)c(O)c12`, for which the growth in the experiment on T-47D breast is 124%; with BT-549 breast it was 107%; in the experiment on SW-620 colon it was 93.5%; in the experiment on MCF7 breast it was 101%; in the experiment with HCT-116 colon it was 99.4%; in the experiment with HCC-2998 colon, 105%. Besides, in the experiment on KM12 colon, the growth is 99%.
As for `O=c1c(F)cn(Cc2ccccc2CCl)c(=O)n1Cc1ccccc1CCl`, the growth with T-47D breast is -49.5% (active); in the experiment with BT-549 breast, -73.9% (active); in the experiment on MDA-MB-435 melanoma it was -67.1% (active); with SW-620 colon it was -74.6% (active); in the experiment with MCF7 breast it was -47.7% (active); in the experiment with HCT-116 colon, -56.9% (active). Besides, the growth in the experiment on KM12 colon was -16.2% (active).
Consider `CCOc1ccc(-n2nc(C(=O)Nc3ccccc3)nc2-c2cc(OC)c(OC)c(OC)c2)cc1`, for which the growth in the experiment with T-47D breast was 39.4%; with BT-549 breast, 60.9%; with MDA-MB-435 melanoma, 0.193% (active); in the experiment on SW-620 colon it was 36.2%; in the experiment with MCF7 breast, 37%; in the experiment with HCT-116 colon, 21.2%. Also, the growth in the experiment with KM12 colon was 27.5%.
For `NC(=NC1C2CC3CC(C2)CC1C3)Nc1ccc(I)cc1` (stereo unspecified), the growth in the experiment on T-47D breast was 2.31% (active); with BT-549 breast, 53.7%; in the experiment on MDA-MB-435 melanoma, 30.7%; in the experiment on SW-620 colon, 20.9%; in the experiment on MCF7 breast, 9.29% (active); with HCT-116 colon, 8.08% (active). Moreover, in the experiment with KM12 colon, the growth is 45.9%.
For the compound `CCOc1ccc(-n2nc(C(=O)Nc3cc(OC)c(OC)c(OC)c3)nc2-c2cc(OC)c(OC)c(OC)c2)cc1`, the growth is 51.4% with T-47D breast; 91.4% in the experiment on BT-549 breast; 79.6% in the experiment with MDA-MB-435 melanoma; 95.5% with SW-620 colon; 83.2% in the experiment with MCF7 breast; 75.8% in the experiment on HCT-116 colon. Also, in the experiment with KM12 colon, the growth is 81.8%.
For the compound `C=C(C)C(=O)Nc1ccc(NC(C)C)cc1`, the growth in the experiment on T-47D breast was 100%; with BT-549 breast, 156%; in the experiment with MDA-MB-435 melanoma, 117%; in the experiment with SW-620 colon, 105%; with MCF7 breast, 146%; with HCT-116 colon, 105%. Besides, the growth in the experiment on KM12 colon was 109%.
For the compound `CC1SC(c2ccc(N(C)C)cc2)N(NC(=O)C(O)(c2ccccc2)c2ccccc2)C1=O` (stereo unspecified), the growth in the experiment on T-47D breast was 87.6%; with BT-549 breast it was 93.1%; in the experiment with MDA-MB-435 melanoma it was 84.3%; in the experiment on SW-620 colon, 104%; in the experiment with MCF7 breast, 118%; in the experiment on HCT-116 colon it was 80.8%. For the same compound, the growth in the experiment on KM12 colon is 87.4%.
Turning to `CCCCCCN(CCCCCC)C(=N)c1ccnc2ccccc12`, the growth with T-47D breast is 88.1%; in the experiment with BT-549 breast, 73.8%; in the experiment on MDA-MB-435 melanoma, 61.8%; in the experiment with SW-620 colon, 59.8%; in the experiment on HCT-116 colon it was 31.2%; with HCC-2998 colon it was -59.9% (active). The growth with KM12 colon is 71.1%.
